# Screens as filed in PubChem BioAssay.
# Rows were chosen to be rich in hits. Some 7.6% of all compounds tested hit in one or more screens of this group.
# ELG1 DNA repair – blocks ELG1-dependent DNA repair in HEK293T cells; HEK293T ELG1-luciferase reporter, luminescence, 16 h; DNA damage induced by 5-fluorouridine; Potency, µM (series often up to 46.1 µM), inactives show at the top dose activity change, negative = inhibition, most hits filed as inhibitors; AID 504467; hit rate 2.3% among 330,000; further: potency means the concentration at half of the fitted maximal effect; on the % scale 0 is the no-effect control and ±100 the full control effect; nearly all actives have a fitted effect of over 55% in size
#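 5-Fluorouridine DNA damage + compound/DMSO, 2,000 cells/well, 16 h, 37 °C/5% CO2. ONE-Glo, 30 min RT, luminescence. Readout = decrease in reporter signal.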
# p53 reactivator – mutant p53 re-activation in reporter cells; hit rate 0.063% among 320,000; H1299 p53-A138V BP100-luciferase reporter, luminescence, 24 h; AID 504706; Potency, µM (doses to about 92.2 µM), for the others: at the top dose activity change, positive = activation, usual class: activators; further: potency means the concentration at half of the fitted maximal effect; % of control where 0% means no effect; nearly all actives have a fitted effect of over 45% in size
#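 p53-null H1299 cells stably carrying temperature-sensitive p53-A138V and a BP100-luciferase reporter were pinned with compounds (4-point, 1:5 series) and held 24 hrs at 37 deg C. Luminescence was read 10 min after detection reagent.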
# BRCA1 expr up – BRCA1 expression activation. MCF7-BRCA1-FFLuc reporter, luminescence, 48 h; response scale: scaled: vehicle 0%, 10 µM genistein 100%. Potency, µM (titrated, usually from 46.1 µM), without a hit: top-dose activation, most hits filed as activators. hit rate 1.1% among 380,000; further: potency means the concentration at half of the fitted maximal effect; nearly all actives have a fitted effect of over 80% in size
#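 MCF7-BRCA1-FFLuc, 2000 cells/well; 2 h attach, 37 °C/5% CO2; compound 48 h; luciferase substrate 15 min; luminescence end-point. Norm. to genistein 10 microM max activation and DMSO; concentration-response curves fitted.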
# VP16 counter – Gal4-VP16 reporter inhibition counter-screen; Drosophila S2 Gal4-VP16 UAS-luciferase, luminescence, 20 h; Potency, µM (highest dose often 53.6 µM), without a hit: at the top dose activity, negative = inhibition, most hits filed as inhibitors; hit rate 3.5% among 310,000; AID 2546;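 further: Gal4-VP16 expression switched on by copper sulfate through the metallothionein promoter; potency means the concentration at half of the fitted maximal effect; on the % scale 0 is the no-effect control and ±100 the full control effect; nearly all actives have a fitted effect of over 50% in size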
# RORgamma inh – inhibitors of mouse ROR gamma transcriptional activity; AID 2551; hit rate 5.4% among 310,000; Drosophila S2 Gal4-RORgamma UAS-luciferase reporter, 20 h; Potency, µM (doses to about 53.6 µM), without a hit: top-dose activity change, negative = inhibition, most hits filed as inhibitors; further: potency means the concentration at half of the fitted maximal effect; on the % scale 0 is the no-effect control and ±100 the full control effect; nearly all actives have a fitted effect of over 60% in size
# Target sequence (P51450 whole entry, looked up, the tested form may be a part): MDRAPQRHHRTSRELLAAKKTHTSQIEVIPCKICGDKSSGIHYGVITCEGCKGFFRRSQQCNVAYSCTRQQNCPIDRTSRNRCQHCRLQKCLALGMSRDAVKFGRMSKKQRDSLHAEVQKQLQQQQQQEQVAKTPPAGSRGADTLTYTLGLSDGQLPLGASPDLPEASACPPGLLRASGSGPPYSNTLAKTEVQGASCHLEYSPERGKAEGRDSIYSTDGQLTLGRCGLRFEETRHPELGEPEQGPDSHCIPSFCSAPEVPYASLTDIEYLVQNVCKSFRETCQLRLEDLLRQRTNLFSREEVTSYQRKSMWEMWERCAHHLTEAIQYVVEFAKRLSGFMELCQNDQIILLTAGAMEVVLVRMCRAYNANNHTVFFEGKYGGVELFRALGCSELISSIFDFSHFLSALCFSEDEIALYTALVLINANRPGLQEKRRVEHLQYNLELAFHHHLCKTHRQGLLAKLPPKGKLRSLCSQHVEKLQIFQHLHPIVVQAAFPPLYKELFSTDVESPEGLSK
#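 Schneider cells (Drosophila), stable Gal4 DBD–ROR gamma + UAS-luc; 1 hr cmpd preincubation; Cu2+ induction 700 uM final; 20 hr ambient; luminescence.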
# Giardia killer – Giardia lamblia killing. Giardia lamblia trophozoite viability. activity change, % at 7.66 µM, hits read low. hit rate 0.15% among 340,000; in the data active means activity change below about -80%; inconclusive means between about -30% and that limit;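 further: parasites exposed to compound for two days anaerobically before the ATP read; on the % scale 0 is the no-effect control and ±100 the full control effect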
#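 Trophozoites 100 cells/well + cpd; 48 hrs, 37 deg C, anaerobic. ATPLite 1-Step added, 15-30 min RT, luminescence read (ATP-based viability).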
# Numbers without * were called inactive; ? = inconclusive; nt = not tested or not shown. Unless noted, the call rests on the fitted dose curve; in most records, active means well fitted curve in the direction sought with a large enough effect; inconclusive means small, poorly fitted or top-dose-only effect, or another doubt; inactive means no such curve, though single readings can be large; an effect the other way counts as inactive or inconclusive.
SMILES,ELG1 DNA repair,p53 reactivator,BRCA1 expr up,VP16 counter,RORgamma inh,Giardia killer
O=C(Nc1ccc(Oc2cccc(C(F)(F)F)c2)nc1)c1ccco1,10µM*,-11%,-15%,0%,?,1
CC(C)CC(=O)N1CCN(Cc2ccc(Br)cc2)CC1,-21%,-79%,5%,0%,7%,10
CC(C)c1ccc2[nH]c(O)c(N=NC(=O)c3cccc(S(=O)(=O)N4CCCCC4)c3)c2c1,10µM*,0%,-32%,2%,?,-11
CCOC(=O)Nc1nnc(-c2cccc(OC)c2)s1,1%,?,51%,17%,24%,7
CCCNC(=S)Nc1cccc(C(F)(F)F)c1,-12%,0%,0%,?,10µM*,-7
O=C(CSc1ncccc1C(=O)O)NCCC1=CCCCC1,0%,13%,10%,-2%,-12%,20
CCC/C(=N\NC(=O)c1ccco1)c1ccc(Cl)s1,-2%,-6%,-9%,18µM*,11µM*,-15
CN(C(=S)NC(=O)C1(C)CC1(Cl)Cl)c1ccccc1 (configuration not stated),19%,-3%,6%,?,?,16
COC(=O)C1=C(C)N(C)C(=O)NC1c1ccc(O)c(OC)c1 (configuration not stated),25%,0%,-2%,-16%,?,20
Fc1ccc(NC(=S)Nc2cccc3ccccc23)cc1F,-7%,26%,-27%,?,11µM*,4
O=C(CC(c1cccs1)N1Cc2ccccc2C1=O)Nc1cccc(F)c1 (configuration not stated),nt,nt,2%,nt,nt,nt
O=C1CC(c2ccc3c(c2)OCCO3)Oc2ccc([N+](=O)[O-])cc21 (configuration not stated),?,36%,3%,13µM*,11µM*,?
C[C@H](NC(=O)c1[nH]cnc1C(=O)Nc1ccc(CNC(=O)OC(C)(C)C)cc1)C(=O)OCc1ccccc1,-30%,-11%,-73%,?,?,-16
CC(=O)c1cccc(NC(=S)NC(=O)c2ccc(C)cc2)c1,?,?,7.9µM*,13µM*,10µM*,-7
COc1ccc2nc(C)cc(SCC(=O)NNC(=O)COc3cccc4ccccc34)c2c1,?,-34%,-45%,8.9µM*,?,4
Cn1c(N/N=C/c2cc3ccccc3nc2Cl)nc2ccccc21,?,28%,-3%,1.3µM*,1.1µM*,-88*
CN(C)c1ccc(C(=S)NCc2ccco2)cc1,?,5%,-5%,7.9µM*,4µM*,-7
CN(C)c1ccc(/C=C/c2ccc3ccccc3n2)cc1,?,-12%,-64%,2.8µM*,4µM*,?
COc1cccc(OC)c1-c1nn(-c2ncc(C(F)(F)F)cc2Cl)c(=O)o1,-7%,-4%,1%,3%,5%,-5
CN(Cc1ccccc1)C(=O)c1ccc(NC(=O)Cc2cccc(NC(=O)C3CCCN(C(=O)C4CCCCC4)C3)c2)cc1 (configuration not stated),15µM*,15%,9%,nt,nt,20
O=C(NNC(=O)C1CCC1)c1ccc(Cl)cc1,2%,3%,34%,-9%,2%,18
CCOc1ccc(NC(=O)C[n+]2ccccc2)cc1,?,-3%,5%,0%,5%,-4
Cc1cccc(/C=N/NC(=O)c2c(-c3ccccc3)noc2C)c1O,-19%,15%,-45%,6.3µM*,4µM*,37
CN(C)CCn1c(=S)[nH]c2ccccc2c1=O,2%,-5%,-4%,-8%,5%,8
C/C(=N\NC(=O)c1cccs1)c1ccc2c(c1)OCO2,?,15%,8.9µM*,-6%,19%,4
